Bioassay records from PubChem.
Anesthetic bind – binds horse apoferritin like a general anesthetic | P02791 | apoferritin/1-aminoanthracene competitive binding, fluorescence | Potency, µM (top dose mostly 77.5 µM), without a hit: top-dose activity change, negative = displacement, hits mostly inhibitors | hit rate 0.074% among 350,000 | AID 485281; active = well fitted inhibition curve with a large enough effect; inconclusive = small, poorly fitted or top-dose-only effect; inactive = no such curve, though single readings can be large or run the other way; also: potency is read from the fitted curve at half-maximal effect; % is scaled to controls: 0 for no effect and ±100 for the full control effect; nearly all actives have a fitted effect of over 20% in size
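Horse-spleen apoferritin (10 uM) in 50% saturated 1-aminoanthracene in PBS was incubated 10 min at room temperature with compound. Fluorescence (ex 380, em 535 nm) was normalized to free and bound 1-AMA, with concentration-response fitted by a four-parameter Hill equation.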
D2 ag-1 – human D2 receptor agonism in beta-arrestin assay; activation, % (no concentration beside the values); hit rate 0.084% among 360,000; AID 624465; P14416; DiscoveRx PathHunter D2 beta-arrestin, luminescence, 90 min; 100% = 57 uM dopamine signal; in the data active = activation above about 40%; inconclusive = between about 15% and that limit
Target sequence (P14416 whole entry, looked up): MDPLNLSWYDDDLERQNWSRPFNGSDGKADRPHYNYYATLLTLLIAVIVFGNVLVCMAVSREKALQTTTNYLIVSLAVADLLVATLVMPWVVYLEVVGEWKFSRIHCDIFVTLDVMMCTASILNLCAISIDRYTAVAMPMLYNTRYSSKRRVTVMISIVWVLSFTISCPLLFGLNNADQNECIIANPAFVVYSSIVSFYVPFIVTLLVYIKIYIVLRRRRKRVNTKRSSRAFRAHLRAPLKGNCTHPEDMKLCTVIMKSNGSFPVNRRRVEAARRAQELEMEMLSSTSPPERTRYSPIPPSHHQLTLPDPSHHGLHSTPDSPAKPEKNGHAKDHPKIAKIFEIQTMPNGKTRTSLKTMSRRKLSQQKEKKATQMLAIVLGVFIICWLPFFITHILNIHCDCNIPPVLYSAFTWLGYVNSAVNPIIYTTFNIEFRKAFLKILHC
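DiscoveRx PathHunter D2 beta-arrestin cells (2,100/well) attached overnight, then compound-stimulated 90 min at 37 C in HBSS/10 mM HEPES/0.1% Tween-20 buffer; beta-galactosidase complementation read by luminescence after 1 h at ambient temperature. Dopamine 57 uM final (EC100) as control.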
D2 PAM-1 – human D2 receptor positive allosteric modulation. P14416. DiscoveRx D2 beta-arrestin cells, luminescence, 90 min; 100% = 57 uM dopamine signal. hit rate 0.23% among 360,000. potentiation, % (concentration not given with the values); in the data active = potentiation above about 50%; inconclusive = mostly about 30% to 49%
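PathHunter D2 cells, attached overnight at 37 deg C, received compound in DMSO plus dopamine at EC20 (50 nM final) for 90 min at 37 deg C. Beta-arrestin recruitment was read as luminescence after 1 h with detection reagent at ambient temperature.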
D2 PAM-2 – positively modulates the human D2 dopamine receptor allosterically | P14416 | HEK293 T-REx D2, calcium flux, EC20 dopamine potentiation | potentiation, % at 10 µM | hit rate 0.34% among 340,000;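 active = potentiation over 3 SD above the plate norm, cut at about 30% in these data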; also: 0% is about no effect
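Tetracycline-induced Hek293 Trex D2 cells, force-coupled to calcium, loaded with no-wash calcium dye. Compound added with 180 s kinetic read for agonism, then EC20 dopamine and a further 180 s read for potentiation.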
D2 ag-2 – agonists of human D2 dopamine receptor | HEK293 T-REx D2 cells, calcium flux agonist mode | activation, % at 2 µM | P14416 | hit rate 0.53% among 340,000;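 active = activation over 3 SD above normal in the single-dose calcium agonist read, cut at about 30% in these data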; also: 0% is about no effect
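Agonism scored from kinetic calcium signal (1 read/sec, 180 s) following compound pin transfer, after a 10 s baseline. Cells: HEK293 Trex line expressing inducible D2 receptor coupled to calcium, dye-loaded after overnight culture at 30 C.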
D2 antagonist – D2 dopamine receptor (human) antagonism | P14416 | HEK293 TREx D2 cells, calcium flux, dopamine EC80 | inhibition, % at 10 µM | hit rate 2% among 340,000 | AID 485344; in the data active = inhibition above about 30%; inactive = below that, where a call was filed; also: 0% is about no effect
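Read-out: kinetic calcium fluorescence (1 cycle/s) in inducible HEK293 T-REx D2 cells after an EC80 dopamine addition that followed 180 s compound preincubation. Loss of the dopamine response indicates antagonism.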
* marks the source's active call; other numbers are inactive results; ? = inconclusive; nt = no result shown. A selection: hits, their analogues and other compounds. The true share with any hit is near 2.5%.

SMILES	Anesthetic bind	D2 ag-1	D2 PAM-1	D2 PAM-2	D2 ag-2	D2 antagonist
O=C(O)c1ccccc1SCC(=O)N1c2ccccc2Sc2ccccc21	7%	?	62*	-4	-1	-6
CCN(CC)S(=O)(=O)c1cc(NC(=O)C(C)N2CCN(Cc3ccc4c(c3)OCO4)CC2)ccc1C (configuration not stated)	-23%	-5	-53	-26	-1	84*
Cc1ccccc1N(C(=O)c1ccccn1)C(C(=O)NCc1ccccc1)c1cccnc1 (configuration not stated)	-12%	0	-3	36*	nt	nt
Cc1ccccc1-n1ccnc1SCC(=O)NC1CCCC1	4%	-1	-1	1	0	-4
CC(C)(C)N(Cc1ccccc1)C(=O)COC(=O)C1CCN(c2ccc(C(F)(F)F)cn2)CC1	nt	-6	-15	59*	0	-17
COc1cccc2cc(C(=O)OC(C)C(=O)c3ccc(C)cc3)c(=O)oc12 (configuration not stated)	-7%	3	-4	10	-1	7
Nc1ccc(-c2cc(-c3ccc(N)cc3)nc(-c3ccccc3)n2)cc1	36%	-3	-16	8	-3	-6
CC1(C)Cc2ccccc2-c2nnc(-c3ccc4ccccc4n3)n21	28%	1	-5	44*	0	0
Cn1c(CN2CCCC2)nc2cc(NS(=O)(=O)c3ccc(Cl)cc3)ccc21	-23%	-3	-47	-17	3	69*
CC1(C)CC(=O)c2c(noc2-c2ccccc2)C1	10µM*	-4	0	6	-1	-9
Cc1ccc(Cn2c(Sc3nnc(C)s3)nc3c2c(=O)[nH]c(=O)n3C)cc1	-10%	-5	0	1	0	-16
COc1ccc(N=C2S/C(=C\c3ccco3)C(=O)N2CC(C)C)cc1	?	-3	-24	10	0	36*
CC(=O)Nc1nc(C(=O)O)cs1	-1%	-6	-3	2	1	-15
CN(C)CCOc1ccc(C(C)(C)c2ccccc2)cc1	-17%	-4	-11	4	0	-9
NC(=O)C1CCN(C(=O)CN2CCc3ccccc32)CC1	-8%	1	1	-14	-1	45*
NC(=O)c1nsc(C(=O)N(CC(=O)NCc2ccco2)c2ccccc2F)c1N	-9%	-3	-4	33*	0	8
CS(=O)(=O)N(CC(=O)N1CCOCC1)c1cccc(Cl)c1	nt	-3	-2	nt	nt	nt
CC1Cn2c(CCc3ccccc3)nnc2S1 (configuration not stated)	-8%	-2	12	nt	nt	nt
O=C(COC(=O)/C=C/c1ccc(Br)o1)NC1CCCCC1	nt	-6	-12	-2	0	2
